{"source": "the supplement of paper PMC6555819", "data": [{"tested_on": "PPARg DBDmut IVT, anti-PPARg (DBD mutation: PPARg1 K132A/R137A, NR concentration 270 nM)", "experiment": "PBM binding z-score (relative to random genomic background probes); higher = stronger binding; sequences stand for … in GC…GCGATTGACAGCGTAGAATGAAGG", "outline": "(§1)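 Custom Agilent 4×180K protein-binding microarrays carried double-stranded probes, each with a 34-nt variable region. These regions held direct-repeat seeds, single-nucleotide variants, half-site ablations and random human genomic background sequences. Ligand-free nuclear receptor dimers were incubated on the arrays for 1 h, antibodies against each partner (one per run) detected binding, and scanned fluorescence was regression-normalized. Binding z-scores take the random background probes as reference.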", "values": [{"sequence": "CCTTACGGGTCACGAGGTTATAACACGACGAGCG", "PBM binding z-score": 0.726}, {"sequence": "GGAACGAGTGCATTCGAGTTGATAGCATGGCGAT", "PBM binding z-score": -0.767}, {"sequence": "TAGCCTCGGTCATGGGCCAGTATACCACGCGAAC", "PBM binding z-score": -1}, {"sequence": "TCGAGTAGGTTAGGGGCATTGAGAATGGCGTCGA", "PBM binding z-score": -0.696}, {"sequence": "CCTAGCTGGCCAGGGTCACTCAAGCATTTCGCTT", "PBM binding z-score": -0.97}, {"sequence": "CCAACTGGGGCATAAGGTTACCATAAGCCAGCCC", "PBM binding z-score": -0.438}, {"sequence": "CTACCAAGGTGCACAAGGTCGTTGATTACTATTC", "PBM binding z-score": -0.417}, {"sequence": "TCAGATAGGTAATACAGGTGAAAGTCGGCATCTA", "PBM binding z-score": 0.382}, {"sequence": "GGAACGAGGGCATTCGAGTTAATAGCATGGCGAT", "PBM binding z-score": -0.5}, {"sequence": "CCTAGCAGGCCAATCTGAGTCACTCAAGGCTTGA", "PBM binding z-score": -1.49}, {"sequence": "CTACCATGGTGAACAAGGTCGTTGATTACTATTC", "PBM binding z-score": 0.226}, {"sequence": "ATCTCTAGATAAAGATAGTTCAGTGAATGCAAAT", "PBM binding z-score": 0.839}, {"sequence": "TCTAGTTTGTCACGGAGGTCACACACGACGGGTA", "PBM binding z-score": 1.64}, {"sequence": "CAAACTAGGTCACCGGAAGGTCAAAGTGCGCATG", "PBM binding z-score": 1.74}, {"sequence": "TCGAGTAGGTTAGTCGGCGCATTCAGCCAACATA", "PBM binding z-score": -1.56}, {"sequence": "CCTAGCAGGCCACTCTGGGTCACTCAAGGCTTGA", "PBM binding z-score": -2.2}, {"sequence": "TCATATAGGTAAATGCTATGTGAAAGTCCGATCT", "PBM binding z-score": 1.39}, {"sequence": "AGTCAAAGTTCAGGACGAGGTAACGTCAAGCACG", "PBM binding z-score": -0.603}, {"sequence": "TGTTAAAGTTCAAAGGTAACGTAAGTATCCACAC", "PBM binding z-score": 2.02}, {"sequence": "AGAATGAGGTTATTAAGATCACGGAATTGCGGTC", "PBM binding z-score": 1.25}, {"sequence": "CCTTACGGGTCACGGACAGGTTATAGCATTTGGA", "PBM binding z-score": 2.15}, {"sequence": "CTCGAAAGGTCGGTTGAGGTGAGTATTCGGATAA", "PBM binding z-score": 0.135}, {"sequence": "ACAGACAGGTGATGCAGGTAACTCAGGCTATCAT", "PBM binding z-score": 0.231}, {"sequence": "CCATACGGGTCACTCCAGGTTATAGCATCGGAGT", "PBM binding z-score": 0.0685}, {"sequence": "TAGCCTAGGTCAGATCGGGCCATTATACGCTATA", "PBM binding z-score": -0.774}, {"sequence": "CCCTACGGGTCACTCCAGGTTATAGCATCGGAGT", "PBM binding z-score": -0.254}, {"sequence": "CCTACTGGGCCAAGGACATTGATCAGTCAAAGCA", "PBM binding z-score": -0.839}, {"sequence": "TCTTGTAGATCAAGAAGGTTAAGAAAGCCTGAGT", "PBM binding z-score": 0.523}, {"sequence": "CCTTACGGGTCACGAGGTTATAGCACGACGAGCG", "PBM binding z-score": 0.701}, {"sequence": "CTACCAAGGTGAACAAGGCCGTTGATTACTATTC", "PBM binding z-score": -0.28}, {"sequence": "GCAGACAGGTGAAACGCGGGTAACTCAGGGTGGC", "PBM binding z-score": -1.01}, {"sequence": "CCAGACAGGTGAGAAGGTATCTCAGCCTCGATTA", "PBM binding z-score": -0.0601}, {"sequence": "CTACCAAGGTGAACAAGGTCGTGGATTACTATTC", "PBM binding z-score": -0.0966}, {"sequence": "CCTTACGGGTCACTCCAGGTTATAGAATCGGAGT", "PBM binding z-score": 0.0238}, {"sequence": "ATCTAAAGGTCGACGAGGTGAGTATACACCGTTT", "PBM binding z-score": 0.877}, {"sequence": "ATACCTAGGTGATCGTGAGGTCGTTGATACTAAC", "PBM binding z-score": 0.924}, {"sequence": "TAGTCTAGGTCAGATCGGGCCAGTATACGCTATA", "PBM binding z-score": 1.67}, {"sequence": "AGTCAAAGTTCATCTAGGTAACGTACGATATGCT", "PBM binding z-score": 2.09}, {"sequence": "CCGACTGGGGCAGAAAGGTTACCAGACCATCCGG", "PBM binding z-score": -1.01}, {"sequence": "TCATATAGGTAAATGCTTGGTGAAAGTCCGATCT", "PBM binding z-score": 1.07}]}, {"tested_on": "PPARg homodimer (NR concentration 180 nM)", "experiment": "PBM binding z-score (relative to random genomic background probes); higher = stronger binding; sequences stand for … in GC…GCGATTGACAGCGTAGAATGAAGG", "outline": "as §1", "values": [{"sequence": "CCTTACGGGTCACGAGGTTATAACACGACGAGCG", "PBM binding z-score": 2.11}, {"sequence": "GGAACGAGTGCATTCGAGTTGATAGCATGGCGAT", "PBM binding z-score": -1.32}, {"sequence": "TAGCCTCGGTCATGGGCCAGTATACCACGCGAAC", "PBM binding z-score": -0.0918}, {"sequence": "TCGAGTAGGTTAGGGGCATTGAGAATGGCGTCGA", "PBM binding z-score": 1.3}, {"sequence": "CCTAGCTGGCCAGGGTCACTCAAGCATTTCGCTT", "PBM binding z-score": 0.811}, {"sequence": "CCAACTGGGGCATAAGGTTACCATAAGCCAGCCC", "PBM binding z-score": 0.423}, {"sequence": "CTACCAAGGTGCACAAGGTCGTTGATTACTATTC", "PBM binding z-score": 0.705}, {"sequence": "TCAGATAGGTAATACAGGTGAAAGTCGGCATCTA", "PBM binding z-score": 0.675}, {"sequence": "GGAACGAGGGCATTCGAGTTAATAGCATGGCGAT", "PBM binding z-score": 0.00587}, {"sequence": "CCTAGCAGGCCAATCTGAGTCACTCAAGGCTTGA", "PBM binding z-score": 0.0523}, {"sequence": "CTACCATGGTGAACAAGGTCGTTGATTACTATTC", "PBM binding z-score": 0.387}, {"sequence": "ATCTCTAGATAAAGATAGTTCAGTGAATGCAAAT", "PBM binding z-score": 0.626}, {"sequence": "TCTAGTTTGTCACGGAGGTCACACACGACGGGTA", "PBM binding z-score": 2.96}, {"sequence": "CAAACTAGGTCACCGGAAGGTCAAAGTGCGCATG", "PBM binding z-score": 7.29}, {"sequence": "TCGAGTAGGTTAGTCGGCGCATTCAGCCAACATA", "PBM binding z-score": -0.687}, {"sequence": "CCTAGCAGGCCACTCTGGGTCACTCAAGGCTTGA", "PBM binding z-score": 0.299}, {"sequence": "TCATATAGGTAAATGCTATGTGAAAGTCCGATCT", "PBM binding z-score": 0.542}, {"sequence": "AGTCAAAGTTCAGGACGAGGTAACGTCAAGCACG", "PBM binding z-score": 3.18}, {"sequence": "TGTTAAAGTTCAAAGGTAACGTAAGTATCCACAC", "PBM binding z-score": 3.98}, {"sequence": "AGAATGAGGTTATTAAGATCACGGAATTGCGGTC", "PBM binding z-score": 1.1}, {"sequence": "CCTTACGGGTCACGGACAGGTTATAGCATTTGGA", "PBM binding z-score": 5.94}, {"sequence": "CTCGAAAGGTCGGTTGAGGTGAGTATTCGGATAA", "PBM binding z-score": 1.02}, {"sequence": "ACAGACAGGTGATGCAGGTAACTCAGGCTATCAT", "PBM binding z-score": 0.328}, {"sequence": "CCATACGGGTCACTCCAGGTTATAGCATCGGAGT", "PBM binding z-score": 1.66}, {"sequence": "TAGCCTAGGTCAGATCGGGCCATTATACGCTATA", "PBM binding z-score": 0.357}, {"sequence": "CCCTACGGGTCACTCCAGGTTATAGCATCGGAGT", "PBM binding z-score": 2.92}, {"sequence": "CCTACTGGGCCAAGGACATTGATCAGTCAAAGCA", "PBM binding z-score": -0.294}, {"sequence": "TCTTGTAGATCAAGAAGGTTAAGAAAGCCTGAGT", "PBM binding z-score": 0.323}, {"sequence": "CCTTACGGGTCACGAGGTTATAGCACGACGAGCG", "PBM binding z-score": 2.37}, {"sequence": "CTACCAAGGTGAACAAGGCCGTTGATTACTATTC", "PBM binding z-score": 0.346}, {"sequence": "GCAGACAGGTGAAACGCGGGTAACTCAGGGTGGC", "PBM binding z-score": -0.647}, {"sequence": "CCAGACAGGTGAGAAGGTATCTCAGCCTCGATTA", "PBM binding z-score": 0.414}, {"sequence": "CTACCAAGGTGAACAAGGTCGTGGATTACTATTC", "PBM binding z-score": 1.98}, {"sequence": "CCTTACGGGTCACTCCAGGTTATAGAATCGGAGT", "PBM binding z-score": 1.95}, {"sequence": "ATCTAAAGGTCGACGAGGTGAGTATACACCGTTT", "PBM binding z-score": 1.81}, {"sequence": "ATACCTAGGTGATCGTGAGGTCGTTGATACTAAC", "PBM binding z-score": 0.783}, {"sequence": "TAGTCTAGGTCAGATCGGGCCAGTATACGCTATA", "PBM binding z-score": 1.18}, {"sequence": "AGTCAAAGTTCATCTAGGTAACGTACGATATGCT", "PBM binding z-score": 2.4}, {"sequence": "CCGACTGGGGCAGAAAGGTTACCAGACCATCCGG", "PBM binding z-score": 0.446}, {"sequence": "TCATATAGGTAAATGCTTGGTGAAAGTCCGATCT", "PBM binding z-score": 0.653}]}]}
